# ANO1 activ: mouse TMEM16A channel activation, primary screen; B-score at 10 µM; hit rate 0.3% among 340,000; HEK293 TMEM16A/YFP-H148Q/I152L, iodide quench fluorescence; hits give low values; Q8BHY3;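 active = fluorescence-ratio B-score plate-corrected deviation score at least 3 library SD below zero, with starting fluorescence score within 5 deviations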;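 also: channel opened by trigger with iodide after compound preincubation; score built on the fluorescence ratio of max minus min over baseline; more negative score means more quench and so TMEM16A activation or potentiation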
# HDAC3 inhib: blocks human histone deacetylase 3; O15379; recombinant HDAC3, fluorogenic peptide/trypsin coupled, fluorescence; inhibition, % at 8.3 µM; hit rate 0.15% among 320,000; AID 2718; in the data active = inhibition above about 26%, passing the limit was not always enough
# Target sequence (O15379 whole entry, looked up): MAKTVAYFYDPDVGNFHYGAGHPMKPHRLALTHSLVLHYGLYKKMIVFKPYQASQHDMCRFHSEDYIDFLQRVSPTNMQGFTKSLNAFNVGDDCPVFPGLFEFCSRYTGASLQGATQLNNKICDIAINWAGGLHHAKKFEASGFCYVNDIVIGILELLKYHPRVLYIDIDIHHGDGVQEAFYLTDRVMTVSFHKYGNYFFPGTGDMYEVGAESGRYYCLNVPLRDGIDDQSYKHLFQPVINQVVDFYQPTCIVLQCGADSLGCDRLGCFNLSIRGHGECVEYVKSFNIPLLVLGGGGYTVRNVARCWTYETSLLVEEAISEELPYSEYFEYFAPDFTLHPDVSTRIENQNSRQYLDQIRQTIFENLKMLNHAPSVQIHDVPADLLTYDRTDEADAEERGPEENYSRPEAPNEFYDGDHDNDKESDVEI
# CHT inh: human CHT choline transport inhibition. Q9GZV3. CHT-expressing cells, membrane potential dye, choline response; hits give low values. B-score at 10 µM. hit rate 0.86% among 310,000. AID 488975;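 active = B-score over 3 SD under the library average, and starting fluorescence ratio not unusually high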;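 also: choline stimulus applied at its EC90 after an EC20 pre-addition; B-score computed on integrated fluorescence ratio after choline addition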
# PHOSPHO1 inh: inhibitors of human PHOSPHO1 phosphatase. Q8TCT1. recombinant PHOSPHO1, absorbance phosphatase assay. inhibition, % at 13.3 µM. hit rate 1.1% among 290,000. AID 1565; in the data active = inhibition above about 60%
# CHT allo act: allosterically activates the human high affinity choline transporter; Q9GZV3; CHT-expressing cells, membrane potential dye, choline EC20; hits give high values; LV-AA mutant CHT in HEK293 cells; B-score at 10 µM; hit rate 0.49% among 310,000; AID 488977;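 active = initial fluorescence not abnormally high and integrated response B-score, plate-corrected, over 3 SD above library mean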
# TMEM16A inh: inhibitors of mouse TMEM16A calcium-activated chloride channel. Q8BHY3. hit rate 1.2% among 310,000. normalized B-score (activity score, 25-100; higher = stronger inhibition) at 10 µM. HEK293 TMEM16A/YFP iodide influx fluorescence, ionomycin;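 active = ratio plate-corrected score three or more library SD toward inhibition, starting fluorescence score within five deviations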;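 also: score derived from kinetic fluorescence span divided by baseline fluorescence per well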
# Numbers without * were called inactive; i = inactive; nt = not tested or not shown. A selection: hits, their analogues and other compounds. The true share with any hit is near 3.2%.
SMILES,ANO1 activ,HDAC3 inhib,CHT inh,PHOSPHO1 inh,CHT allo act,TMEM16A inh
CCCCCCCCOC(=O)c1c(CSC(=N)N)n(C)c2cc(Br)c(OC(C)=O)cc12,i,33*,i,-33,i,i
CCN(CCO)C(=O)c1ccc2nc(Cc3ccc(OC)cc3)oc2c1,i,0,i,nt,i,i
COC(=O)C1=C(C)N(Cc2ccccc2)C(=NCCc2c[nH]c3ccccc23)N[C@H]1c1cccc(F)c1,i,1,nt,nt,nt,nt
Cc1ccc(NC(=O)COC(=O)CCc2c(C)nc3nc(N)nn3c2C)cc1C,-23*,-2,nt,nt,nt,nt
Cc1nn(-c2ccc([N+](=O)[O-])cc2)c2c1C(c1cccc(Br)c1)N1C(=N2)C(=O)Nc2ccccc21 (stereo not drawn),i,-2,-6.6*,4,i,i
O=C(O)CSc1ncnc2sc(-c3ccccc3)cc12,i,6,i,1,i,i
CCCCc1ccc(NC=C2C(=O)OC3(CCCCC3)OC2=O)cc1,-19*,2,i,-2,i,i
c1ccc(Cc2nnc3sc(-c4ccco4)nn23)cc1,i,-1,i,96*,i,i
Cc1cc(C)n2c(SCc3nnc(-c4cccs4)o3)nnc2n1,i,-10,i,0,i,i
CCOC(=O)CC1=C(C(=O)OCC)C(c2cccnc2)C(C#N)=C(N)O1 (stereo not drawn),i,0,i,-43,i,i
O=C1NC(=S)S/C1=C\c1ccc(SCc2ccccc2)o1,i,8,i,-2,i,i
CCC(C)(C)n1nnnc1C(c1cc2cc(C)ccc2[nH]c1=O)N1CCCC1 (stereo not drawn),i,0,i,10,i,i
COCc1c(C#N)c(NCc2cc(OC)c(OC)c(OC)c2)nc(C)c1[N+](=O)[O-],i,3,i,42,i,25*
Clc1ccc(-c2ccnc(Oc3cc(Cl)ccc3Cl)n2)cc1,i,-1,i,37,i,25*
CC(=O)C1=C(C)NC(SCC(N)=O)=C(C#N)C1c1ccco1 (stereo not drawn),i,nt,i,-54,i,i
O=c1[nH]c2ccccc2nc1/C=C/c1ccccc1,i,4,i,28,i,i
COc1cccc(CN(C)C(=O)CN2C(=O)NC(c3ccccc3)(c3ccccc3)C2=O)c1,-48*,nt,nt,nt,nt,nt
FC(F)(F)c1cc(-c2cccs2)nc2cc(-c3ccccc3)nn12,i,-7,i,3,i,i
Cc1cc(C)c(NC(=O)c2c[nH]c(=S)n2-c2ccc(F)cc2)c(C)c1,i,7,i,-76,i,i
COc1ccc(OCCSc2nnc3sc4ccccc4n23)cc1,i,0,i,77*,i,i
Cc1ccc(S(=O)(=O)c2nc(-c3cccs3)oc2SCC(N)=O)cc1,i,4,i,60*,i,i
COCCN(C(=O)CCC(=O)Nc1nccs1)C(C(=O)NC(C)(C)C)c1ccc(C)cc1 (stereo not drawn),i,-4,i,40,i,i
O=C1N[C@@H](Cc2ccccc2)COC(=O)[C@@H](Cc2ccc(F)cc2)CC/C=C/C[C@@H]1CC(=O)N(CCO)Cc1ccccc1,i,9,nt,nt,nt,nt
O=C(Cc1cn2ccsc2n1)NCCc1ccc(F)cc1,-49*,-3,i,12,i,i
CCN1CCN(CCCNC(=O)CCC(=O)N2CC(C)Oc3ccc(C)cc32)CC1 (stereo not drawn),i,1,i,18,i,i
SMILES,ANO1 activ,HDAC3 inhib,CHT inh,PHOSPHO1 inh,CHT allo act,TMEM16A inh
COc1cc([N+](=O)[O-])ccc1NC(=S)NNC(=O)c1ccc2c(c1)OCO2,i,13,-5.7*,8,i,100*
O=C(CCN1C(=O)c2ccccc2S1(=O)=O)Nc1ccc(F)c([N+](=O)[O-])c1,i,-1,i,nt,i,i
CC1=CC(C)C2C(=O)N(CCC[N+](C)(C)C)C(=O)C2C1 (stereo not drawn),i,3,i,94*,i,i
CSc1ccccc1-c1n[nH]c(=S)o1,i,nt,nt,45,nt,nt
Cc1c(NC(=O)Nc2cccc(C(F)(F)F)c2)c(=O)n(-c2ccccc2)n1C,i,8,i,66*,i,i
O=C(CN1CCN(S(=O)(=O)c2ccc(F)cc2)CC1)NC1CCCC1,i,-10,i,61*,i,i
O=C(OCCN1CCCC1=O)c1cncc(Br)c1,i,-2,i,-19,i,i
COc1ccccc1NC(=S)NNC(=O)c1ccc(O)cc1,i,-4,i,71*,i,i
O=C(O)c1ccc(-c2nc(-c3ccccc3)c(-c3cccs3)[nH]2)cc1,i,-140,i,24,i,i
CCc1cc(-c2n[nH]c(=S)n2CC)cs1,i,9,i,53,i,i
CCC(=O)Nc1ccc(NC(=O)CSc2nnc(-c3ccc(O)cc3)n2CC2CCCO2)cc1 (stereo not drawn),i,0,i,2,i,i
O=C1c2ccccc2C(=O)N1CCSc1n[nH]c(=S)s1,i,2,i,99*,i,i
Cc1ccc(CCNC(=O)c2nn(C)c3c2CS(=O)(=O)c2ccccc2-3)cc1,i,0,i,47,i,i
Cc1ccc(-c2ccnc(=S)[nH]2)cc1,i,1,i,90*,i,i
CN1CCN(CCCNC(=O)CCC(=O)N2CCOc3ccccc32)CC1,i,-1,i,28,i,i
COc1cc(-c2nnc(SCc3cc(=O)oc4cc(C)ccc34)o2)cc(OC)c1OC,i,-10,i,74*,i,i
O=C(Nc1ccccc1O)c1ccc([N+](=O)[O-])cc1,i,53*,i,34,i,i
CC(C)(Oc1ccc(Cl)cc1)C(=O)NCCN1C(=O)S/C(=C/c2cccnc2)C1=O,i,-4,i,-2,i,i
CC(Sc1ccccc1)C(=O)N1CCN(S(=O)(=O)c2ccccc2)CC1 (stereo not drawn),i,1,i,35,i,i
CCN(CC)c1ccc(NC(=O)/C=C\c2ccccc2Cl)cc1,i,3,i,69*,i,i
CN(C)C1=NC[C@H](Cc2ccccc2)N1CC1CCCCC1,i,-1,i,nt,i,i
CC(C(=O)Nc1ccccc1)N1CCN(C(=O)c2ccco2)CC1 (stereo not drawn),i,-1,nt,nt,nt,nt
COc1ccccc1N(O)C1CC(=O)N(c2ccc(Br)cc2)C1=O (stereo not drawn),i,-3,i,-3,i,i
COc1ccc(OC)c(-c2cc(C3CCN(c4ncccc4[N+](=O)[O-])CC3)[nH]n2)c1,nt,10,i,-37,i,i
O=[N+]([O-])c1ccc(Sc2n[nH]c(-c3ccccc3)n2)nc1,i,-1,i,84*,i,i
CCOC(=O)N1CCN(C2=C(NS(=O)(=O)c3ccc(C)cc3)C(=O)c3ccccc3C2=O)CC1,i,3,i,34,i,i

# Assay outcomes deposited in PubChem BioAssay by several laboratories.
